Shown are actives, neighbours in structure and some others; about 3.9% of the full set was active somewhere.
C8 TRAIL sens – sensitizes caspase-8 expressing cells to TRAIL. NB7+C8 cells + TRAIL, ATPlite viability luminescence. inhibition (viability loss, TRAIL sensitization), % at 10 µM. 360,000 compounds, 1% hits. AID 624354;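 active = compounds causing at least 50% loss of cell viability in the single-dose screen, relative to plate controls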
HIF-2a inh – blocks HIF-2a reporter activity; 786-0 RCC cells HIF-2a reporter, luciferase luminescence, overnight; inhibition, % at 18.8 µM; 360,000 compounds, 0.72% hits;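 active = inhibition of the luminescence signal of 40% or more relative to plate controls, in a single-dose primary screen at 18.75 µM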
TROY signal inh – blocks TROY-dependent signaling in reporter cells; Q293 LMP1-TROYcd NF-kB luciferase reporter, 4 h; inhibition, % at 10 µM; 360,000 compounds, 0.98% hits;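 active = compounds whose plate-normalised and pattern-corrected inhibition of the luciferase reporter signal at the single screening dose is 50% or more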
TWEAK-Fn14 inh – inhibitors of TWEAK-Fn14 interaction signaling. TWEAK-stimulated Fn14 reporter cells, luciferase luminescence, 8 h. inhibition, % at 10 µM. 360,000 compounds, 2% hits; in the data active = inhibition above about 50%
aSyn UTR inh – 5' untranslated region of α-synuclein, MLPCN primary screen; 300,000 compounds, 0.82% hits; inhibition, % (tested at 7.5 µM); alpha-synuclein 5'UTR reporter, inhibitor activity; in the data active = inhibition above about 60%;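 also: H4 neuroglioblastoma cells stably carrying SNCA 5'UTR luciferase fusion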
HSP90 refold inh – HSP90 refolding inhibition in rabbit reticulocyte lysate | luciferase refolding luminescence, 3 h | inhibition, % at 5.6 µM | 290,000 compounds, 0.91% hits;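 active = inhibition above the screen-wide mean plus 3 SD, computed separately per campaign, cut at about 16% in these data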;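 also: inhibitors lower the luminescence because luciferase stays unfolded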
HIF-2a conf – HIF-2a inhibition, single concentration confirmation; 1,800 compounds, 56% hits; inhibition, % at 18.8 µM; 786-0 RCC cells, HIF-2a luciferase reporter luminescence, overnight; shares compounds with HIF-2a inh;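 active = mean inhibition across four replicates of at least 40 percent at the single tested concentration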
HIF-1a counter – inhibits HIF-1a reporter, a counter-screen for HIF-2a inhibitors; 1,800 compounds, 72% hits; shares compounds with HIF-2a inh; AID 651589; inhibition, % at 18.8 µM; MiaPaCa-2 HIF-1a luciferase reporter, desferoxamine, overnight;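 active = mean inhibition of the reporter signal across four replicates at the single tested dose of 50% or more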
Large screens that a line does not name were inactive (follow-up assays come after a bar, where shown).

CCC(C(=O)Nc1c(C)cccc1C)n1c(-c2ccc(-c3ccccc3)cc2)nc2ccccc21 (stereo not drawn)	none (no result: TROY signal inh, TWEAK-Fn14 inh, aSyn UTR inh, HSP90 refold inh)
O=C(Nc1ccc(C(F)(F)F)cc1)N1CCN(c2ccnc3cc(Cl)ccc23)CC1	HIF-2a inh 45, TROY signal inh 58 | HIF-2a conf inactive | HIF-1a counter 76
O=C(Nc1ccc(N2CCN(C(=O)c3cccs3)CC2)cc1)c1ccc([N+](=O)[O-])o1	C8 TRAIL sens 94, HIF-2a inh 98, aSyn UTR inh 106 | HIF-2a conf 99 | HIF-1a counter 104
CCN1CCN(c2ccc(NC(=O)c3ccc([N+](=O)[O-])o3)cc2Cl)CC1	HIF-2a inh 64, aSyn UTR inh 126 | HIF-2a conf 49 | HIF-1a counter 58
O=C(NCc1ccc(Cl)cc1)N1CCN(C(=O)c2ccccc2)CC1	none (no result: aSyn UTR inh, HSP90 refold inh)
CCCCN(C=O)c1c(CC)nc2c(OCc3cccc(Cl)c3)cccn12	none (no result: aSyn UTR inh, HSP90 refold inh)
